High-throughput results deposited in PubChem by National Center for Advancing Translational Sciences (NCATS).
MmCpn inh: M. maripaludis TRiC chaperonin inhibition; Potency, µM (top dose mostly 76.9 µM), actives largely listed as inhibitors; 0.031% of 330,000 active; purified Mm-Cpn ATPase, ADP Transcreener TR-FRET; also: nearly all actives have a fitted effect of over 80% in size
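Purified archaeal Mm-CPN (25nM final) preincubated 10 min at 37degC with compound, then 10uM ATP for 30 min at 37degC; ADP measured by HTRF Transcreener TR-FRET; buffer 30 mM TRIS pH 7.4, 100mM KCl, 5mM MgCl2, 1mM DTT.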
PLK1 PBD block: inhibitors of human PLK1 polo-box domain binding | Plk1 PBD binding of FITC phosphopeptide, fluorescence polarization | Potency, µM, usual class: inhibitors | 2.8% of 360,000 active; also: series mostly up to about 57 µM; nearly all actives have a fitted effect of over 65% in size
CCT chaperon mod: changes cytosolic chaperonin activity. purified chaperonin ATPase assay, HTRF ADP detection, 30 min. activity change, % (no concentration beside the values), hits read low. 0.3% of 360,000 active. AID 651819; in the data active = activity change below about -30%
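Nucleotide hydrolysis assay: TRiC at 20–40 nM final (set by batch activity) with 10 uM ATP, 30 min at 37 °C, in presence of 76 uM compound. Detection by competitive ADP HTRF, 30 min ambient.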
VDR inhibitor: vitamin D3 receptor (human) inhibition; P11473; VDR-SRC2-3 peptide fluorescence polarization, 2 h; Potency, µM, hits mostly inhibitors; 0.93% of 400,000 active
Target sequence (P11473 whole entry, looked up): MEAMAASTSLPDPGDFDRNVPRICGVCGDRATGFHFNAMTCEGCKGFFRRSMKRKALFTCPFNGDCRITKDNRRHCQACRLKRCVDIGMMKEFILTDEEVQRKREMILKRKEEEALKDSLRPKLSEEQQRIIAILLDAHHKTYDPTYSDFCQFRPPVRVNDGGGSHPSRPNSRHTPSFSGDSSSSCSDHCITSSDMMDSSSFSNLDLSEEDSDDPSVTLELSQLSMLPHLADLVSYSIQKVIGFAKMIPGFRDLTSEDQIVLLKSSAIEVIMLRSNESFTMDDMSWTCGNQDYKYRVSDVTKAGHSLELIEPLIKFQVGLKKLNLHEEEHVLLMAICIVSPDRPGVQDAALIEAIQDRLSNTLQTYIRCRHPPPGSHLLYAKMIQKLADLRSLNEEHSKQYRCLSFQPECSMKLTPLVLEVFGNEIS
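Two reagent solutions held at 4 deg C in the dark were dispensed, compounds pinned at 23 nl, and the mixture incubated 2 h at room temperature. Read-out: fluorescence polarization of VDR–SRC2-3 peptide binding.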
G9a inh: G9a (human) methyltransferase inhibition; Q96KQ7; G9a H3K9 monomethylation, AlphaScreen, 2 h; Potency, µM (highest dose often 102 µM), most hits filed as inhibitors; 8.8% of 350,000 active; also: nearly all actives have a fitted effect of over 75% in size
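AlphaScreen read-out: biotin-H3K9 peptide (500 nM) methylation by 20 nM enzyme with 20 uM SAM, 2 h at room temperature after 15 min compound preincubation; anti-monomethyl H3K9 antibody plus donor/acceptor beads, 10 min dark.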
Sfp inh: Sfp phosphopantetheinyl transferase inhibition; Potency, µM, usual class: inhibitors; 3.5% of 310,000 active; Q9F4F7; AID 1490; Biochemical Sfp PPTase activity, qHTS;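 also: the enzyme is Sfp with the accession as filed and its product quenches rhodamine fluorescence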
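Step 1, compound plus 15 nM Sfp-PPTase, 15 min, room temperature. Step 2, add rhodamine-CoA (5 uM) and BHQ-2-YbbR (12.5 uM). Step 3, read 525/598 nm fluorescence at 0 and 30 min.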
Large screens that a line does not name were inactive. Sampled rows, rich in hits. Any-hit rate of the full collection: about 10%. Unless noted, calls follow the shape of the dose curve; as a rule, active = well fitted curve in the direction sought with a large enough effect; inconclusive = small, poorly fitted or top-dose-only effect, or another doubt; inactive = no such curve, though single readings can be large; an effect the other way counts as inactive or inconclusive.

CCOc1ccc(C(=O)c2cn(CC(=O)Nc3ccc(Cl)cc3)c3cc4c(cc3c2=O)OCCO4)cc1	none (no result: MmCpn inh, PLK1 PBD block, CCT chaperon mod, Sfp inh)
Cc1ccc(NS(=O)(=O)c2coc(C(N)=O)c2)cc1F	PLK1 PBD block 24µM
COc1ccc2c(c1)C(NC(C)=O)C(=O)N2CCc1ccccc1 (stereo not drawn)	none
Cc1ccc(NC(=O)CN2CC(C)SC2=NC2CCCCC2)cc1 (stereo not drawn)	G9a inh 50µM
COc1ccc(OC)c(NC(=O)CC2C(=O)NCCN2C(=O)C(F)(F)F)c1 (stereo not drawn)	none (no result: MmCpn inh, PLK1 PBD block, CCT chaperon mod, Sfp inh)
C#CCn1c(=O)c2c(nc(/C=C/c3cccc(OC)c3)n2C)n(CCCO)c1=O	none (no result: MmCpn inh, PLK1 PBD block, CCT chaperon mod, G9a inh)
CCN(CC)c1ccc(NC(=O)CNCc2ccccc2Cl)c(C)c1	G9a inh 35µM
CCCSc1nc(NCc2ccco2)c2c3c(sc2n1)COC(C)(C)C3	none
Cc1ccc(OCCCCN2CCC(C)CC2)c(Br)c1	G9a inh inconclusive
C[C@H](CO)NC(=O)[C@H]1C[C@@H]1[C@H](NP(=O)(c1ccccc1)c1ccccc1)c1ccccc1	none (no result: MmCpn inh, PLK1 PBD block, CCT chaperon mod, VDR inhibitor, G9a inh)
CCOC(=O)N1CCN(S(=O)(=O)CCNC(=O)c2cccc(OC)c2)CC1	G9a inh 50µM (no result: Sfp inh)
CSc1cccc(NC(=O)CN2C(=O)COc3ccc(Cl)cc32)c1	none (no result: MmCpn inh, PLK1 PBD block, CCT chaperon mod, Sfp inh)
O=C(CSc1nnc(-c2ccco2)n1Cc1ccccc1)c1ccccc1	G9a inh inconclusive, Sfp inh 56µM
Cc1cccc(C)c1Nc1c(-c2ccc(N3CCOCC3)cc2)nc2ncccn12	G9a inh 8.9µM
CNC(=O)C1C(=S)NC(N)=C(C#N)C1c1ccccc1 (stereo not drawn)	PLK1 PBD block 26.7µM, VDR inhibitor 20µM, G9a inh 12.6µM, Sfp inh 3.98µM
CC1CCCCC1NC(=O)c1ccc(CSc2nc3ccncc3[nH]2)cc1 (stereo not drawn)	G9a inh inconclusive
COc1ccc(N2CCN(C(=O)COC(=O)Cc3c(F)cccc3Cl)CC2)cc1	G9a inh 50µM (no result: Sfp inh)
CCC1(C)NC(=O)N(CC(=O)Nc2sc3c(c2C(=O)OC)CCCCC3)C1=O (stereo not drawn)	G9a inh 50.1µM
Cc1ccc(S(=O)(=O)NN=C2CCC(C(C)(C)C)CC2)cc1[N+](=O)[O-] (stereo not drawn)	G9a inh 35µM
CC1(C)Oc2ccc3ccc(=O)oc3c2/C(=C/O)C1=O	G9a inh 45µM
COC(=O)c1sc(N2C(=O)C(O)=C(C(=O)c3ccc(C)o3)C2c2ccc([N+](=O)[O-])cc2)nc1C (stereo not drawn)	PLK1 PBD block inconclusive, VDR inhibitor inconclusive, G9a inh inconclusive
CCOC(=O)C1=C(C)N=c2s/c(=C/c3ccccc3)c(=O)n2C1c1ccc(OC)c(OC)c1 (stereo not drawn)	none
Cc1cc2cc(C(c3nnnn3Cc3ccccc3)N3CCc4ccccc43)c(=O)[nH]c2cc1C (stereo not drawn)	G9a inh inconclusive, Sfp inh 35µM
COC(=O)c1c(C)[nH]c(C)c1-c1cccc([N+](=O)[O-])c1	G9a inh 56µM
C#CCOCCOCCOCCNc1nc(N2CCN(C(=O)[C@H]([C@@H](C)CC)n3cc([C@@H](N)CO)nn3)CC2)nc(N2CCN(C(=O)[C@H](Cc3cc4ccccc4[nH]3)n3cc([C@@H](N)C(C)CC)nn3)CC2)n1 (stereo partly drawn)	G9a inh inconclusive, Sfp inh 50.1µM (no result: MmCpn inh, PLK1 PBD block, CCT chaperon mod, VDR inhibitor)
Cc1nn(CC(=O)NC2CCCCC2)c(=O)c2cc3cc(F)ccc3n12	none (no result: MmCpn inh, PLK1 PBD block, CCT chaperon mod, Sfp inh)
Cc1ccccc1NC(=O)c1sc2nc(N3CCOCC3)c3c(c2c1N)CC(C)(C)OC3	G9a inh inconclusive (no result: MmCpn inh, PLK1 PBD block, CCT chaperon mod, Sfp inh)
Cc1ccc(S(=O)(=O)c2nc(-c3cccc(C)c3)oc2N2CCN(c3ccccc3)CC2)cc1	G9a inh inconclusive (no result: MmCpn inh, PLK1 PBD block, CCT chaperon mod, Sfp inh)
COc1cc(Cl)c(C)cc1NC(=O)CC(c1ccc(F)cc1)N1Cc2ccccc2C1=O (stereo not drawn)	none (no result: MmCpn inh, PLK1 PBD block, CCT chaperon mod, Sfp inh)
CCn1c(SCC(=O)c2ccc(Cl)cc2)nnc1-c1ccoc1C	VDR inhibitor inconclusive
CCOc1ccc(Br)cc1S(=O)(=O)Nc1ccc(C(=O)OCC(=O)Nc2ccc(C#N)cc2)cc1	none (no result: G9a inh)
CCc1nnc(NC(=O)c2sc3nc4c(cc3c2N)CCCCCC4)s1	G9a inh 44.7µM
c1ccc(N/N=C(\Cc2nc3ccccc3[nH]2)c2ccccc2)cc1	VDR inhibitor inconclusive, G9a inh 1.4µM
Cc1ccc2cc(CCNC(=O)c3ccco3)c(=O)[nH]c2c1C	G9a inh 79µM
CC(=O)Nc1ccc(OCC(=O)N2CCC(Cc3ccccc3)CC2)cc1	none
O=C(COC(=O)Cc1ccsc1)Nc1cccc(F)c1	VDR inhibitor 89.1µM (no result: Sfp inh)
